Only some compounds are listed: those with a hit (about 1.8% of all), similar ones and a draw of the others.
L3MBTL1 block – qHTS Assay for the Inhibitors of L3MBTL1 | hit rate 0.66% among 230,000 | Potency, µM (titrated, usually from 57.1 µM), for inactives: top-dose activity, negative = inhibition, most hits filed as inhibitors | AlphaScreen L3MBTL1–H3K9me1 peptide binding | AID 485360, 2010; further: on the % scale 0 is the no-effect control and ±100 the full control effect; nearly all actives have a fitted effect of over 60% in size
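Read-out is AlphaScreen signal from streptavidin donor and nickel chelate acceptor beads (10 ug/mL final each) bridging L3MBTL1 (50 nM) and biotinylated K9-monomethylated H3(1-15) peptide (75 nM), after 30 min compound exposure at room temperature.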
KDM4E inh – qHTS Assay for Inhibitors of Human Jumonji Domain Containing 2E (JMJD2E); AID 2147, 2009; hit rate 1.6% among 230,000; Lysine-specific demethylase 4E (Homo sapiens), B2RXH2; Potency, µM (top dose mostly 57.1 µM), for the others: at the top dose activity change, negative = inhibition, usual class: inhibitors; JMJD2E catalytic domain, FDH-coupled NADH fluorescence (FDH is formaldehyde dehydrogenase);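 further: 0% = wells with enzyme and -100% = buffer wells without enzyme; nearly all actives have a fitted effect of over 50% in size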
HTT ATP protect – qHTS Multiplex Assay to Identify Dual Action Probes in a Cell Model of Huntington: Cytoprotection (ATP). PC12 HTT-Q103 induced, cytoprotection, ATP luminescence, 40 h. Potency, µM (top dose mostly 56.4 µM), inactives show cytoprotection (ATP increase), most hits filed as activators. hit rate 0.14% among 230,000. AID 1471, 2008; further: % of control where 0% means no effect; nearly all actives have a fitted effect of over 45% in size
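PC12 cells stably carrying ecdysone-inducible Htt exon 1 (Q103)–GFP were induced with 100 nM tebufenozide (final) alongside library compounds in a dose series. Cytoprotection was scored as retained ATP by ATPlite luminescence.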
HttQ103 aggreg – qHTS Multiplex Assay to Identify Dual Action Probes in a Cell Model of Huntington: Aggregate Formation (GFP); AID 1688, 2009; hit rate 1.1% among 220,000; PC12 HttQ103-GFP aggregates, Acumen cytometry, 40 h; Potency, µM (series often up to 46.1 µM), without a hit: top-dose activity change, negative = inhibition, most hits filed as inhibitors; further: on the % scale 0 is the no-effect control and ±100 the full control effect; nearly all actives have a fitted effect of over 60% in size
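Huntingtin Q103 exon 1–GFP aggregates in induced PC12 cells (100 nM tebufenozide) were quantified by cytometry from lysates, with compounds dosed in titration.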
Starred values were filed as active, the others as inactive; ? = inconclusive; . = no result shown; [ ] = remark or other dose. Unless noted, the call rests on the fitted dose curve; in most records, active means well fitted curve in the direction sought with a large enough effect; inconclusive means small, poorly fitted or top-dose-only effect, or another doubt; inactive means no such curve, though single readings can be large; an effect the other way counts as inactive or inconclusive. Potency means the concentration at half of the fitted maximal effect.

SMILES | L3MBTL1 block | KDM4E inh | HTT ATP protect | HttQ103 aggreg
Cc1cccc(N2CCN(C(=O)CSCc3c(C)noc3C)CC2)c1C | -2.0% | -9.5% | -13.8%[10 µM] | 7.08µM*
COc1cc(N=c2ssnc2Cl)cc(OC)c1OC | 6.0% | 17.8µM* | -84.9% | -29.7%
NS(=O)(=O)c1ccc(CNS(=O)(=O)Cc2ccc(Cl)cc2)cc1 | 2.2% | . | . | .
Cc1cc(C)c(NC(=S)NCCCSC2CCCCC2)c(C)c1 | . | 2.1% | -42.5% | 11.2µM*
CN(C)c1ncnc2ccc(-c3cccnc3)cc12 | . | . | -137.2% | .
C=C1c2cccc(O)c2C(O)=C2C(=O)[C@@]3(O)C(O)=C(C(N)=O)C(=O)[C@@H](N(C)C)[C@@H]3[C@@H](O)[C@H]12 | . | ? | 4.7%[40.3 µM] | 14.2%[20.6 µM]
CC1=C(/C=C/C(=C/C=C/C(C)=C/C(=O)O)c2ccc(C)cc2)C(C)(C)CCC1 | . | . | 37.8% | .
CCN=c1scc(C)n1/N=C/c1ccc(O)c(O)c1O | 31.6µM* | 11.2µM* | -27.8% | 31.4%
COc1cccc(/C=N/Nc2nc3ccccc3[nH]2)c1O | 19.2% | 4.47µM* | -86.9%[10 µM] | ?
O=C(O)c1ccccc1-c1c2ccc(=O)cc-2oc2cc(O)ccc12 | . | . | -125.2% | 0.0316µM*
CN1CCN(c2ccc(CNS(=O)(=O)Cc3ccc(Cl)cc3)cc2)CC1 | 4.47µM* | -1.8% | -4.5%[10 µM] | -5.7%[9.22 µM]
CCCN(CCc1cccs1)[C@H]1CCc2c(O)cccc2C1 | . | . | -9.5% | -4.7%
COC(=O)NC(c1ccco1)[C@]1(C(C)=O)CCCC1=O (stereo partly drawn) | . | . | 5.3%[10 µM] | .
CC(C)c1ccc(Cn2ccc3c4c(N)nc(NC5CC5)nc4ccc32)cc1 | . | ? | -79.8% | .
CC1(C)CC(N2CCCC2)=CC(=[N+]2CCCCC2)C1 | -7.0% | -3.0% | . | 8.91µM*
CO/N=C(\C)CCN1CCCCc2nc(C)c(C)cc21 | . | . | -5.7%[10 µM] | .
COc1ccc(C(C(=O)NC2CCCCC2)N(C(=O)CCl)c2ccc(OC)cc2)cc1 (stereo not drawn) | 9.1% | 1.3% | -41.6%[10 µM] | ?
COC(=O)CSc1n[nH]c(=S)s1 | 5.2% | -15.6% | . | 8.9%
Oc1ccc(CN2CCC(Cc3ccccc3)CC2)c2cccnc12 | . | ? | -39.5% | ?
OCCN1CCN(Cc2cc(Cl)c3cccnc3c2O)CC1 | . | 22.4µM* | -19.4% | ?
OC[C@@H]1O[C@@H](n2cnc3c(Nc4ccccc4)ncnc32)[C@@H](O)[C@H]1O | . | . | -28.3%[1.9 µM] | .
Cc1cccc(CNc2ncnc3ccc(-c4ccc(C(=O)N(C)C)cc4)cc23)c1 | . | ? | -33.4% | .
O=S(=O)(CCc1ccccc1)c1nnnn1-c1ccccc1 | . | -7.4% | ? | .
COc1cc([N+](=O)[O-])cc(/C=N/NC(=O)C(C)Nc2cccc(C)c2)c1O (stereo not drawn) | 3.5% | 3.16µM* | 24.8%[10 µM] | 10µM*
CC(=O)N1CCC2(CCCN(c3ccc(-c4ccccc4)cc3)C2)CC1 | . | . | 5.6% | .
SMILES | L3MBTL1 block | KDM4E inh | HTT ATP protect | HttQ103 aggreg
CCCCCCCN[C@H]1CCC[C@@H]1CCCCCCC(=O)O | . | 0.7% | 5.2% | .
Cc1ccc(C(=O)COC(=O)c2ccc3c(c2)C(=O)N(c2cccc4ncccc24)C3=O)cc1 | 1.3% | -2.3% | 28.2%[10 µM] | 20µM*
Cc1onc(-c2c(Cl)cccc2Cl)c1C(=O)N[C@H]1C(=O)N2[C@H]1SC(C)(C)[C@H]2C(=O)O | . | 4.1%[25.5 µM] | -42.2%[17.1 µM] | .
COC(=O)[C@@H](NC(=O)O[C@H]1C(=O)c2cc(OC)ccc2O[C@@H]1c1ccc(OC)c(Br)c1)C(C)C | . | ? | -35.9% | .
COc1ccc(OC)c2c1C(=O)c1ccccc1C2=O | -8.7% | ? | 1.2% | -14.6%
CCSc1nc(-c2ccccc2)nc(C(Cl)Cl)n1 | 14.2% | -6.2% | 5.6%[1.9 µM] | 10µM*
